54 compounds from ChEMBL document CHEMBL4513216, “Probing the Open Global Health Chemical Diversity Library for Multistage-Active Starting Points for Next-Generation Antimalarials” (ACS Infect Dis, 2020) can be followed below.

SMILES strings stand for the structures. About 8,600 (12%) of roughly 69,000 compounds showed an effect of 50% or more. Many of the other results were omitted from the sample, so strong results are more common in it than they were.

For the test, the system named is Plasmodium berghei. Briefly: Screen against P. berghei liver stage (PbLuc), transformed with Luciferase, at 10uM. Conditions: tested at 10 uM. Format: functional, HepG2.
Take `O=C(NCCN1CCOCC1)c1ccc(-c2ccc(F)cc2)nc1O`: the INHIBITION came to 61.2%.
With `CN(C)CCN(C)C[C@@H]1CN(C(=O)NC2CCCC2)C[C@@H]1CO`, the INHIBITION is 27.4%.
The value for `O=S(=O)(Cc1ccccc1)NCC1CCCN(Cc2cccs2)C1` (centres undefined) was 48.1%.
With `CN(C)Cc1cc(-c2nccn2CCc2cccnc2)ccc1O`, the INHIBITION is reported as 31.3%.
As for `Cc1ccnc(NC(=O)c2ccc(F)c(S(=O)(=O)NC3CC3)c2)c1`, the figure is -25.4%; as for `Cc1nn(C)c(N(C)C)c1CNCCS(C)(=O)=O`, -21.915%.
The value for `Cc1ccc(N2CCCC(NCC(=O)NC(C3CC3)C3CC3)C2)nn1` (centres undefined) was -6.44%.
As for `CSc1ccsc1C(=O)N1CCN(CC(C)(C)O)CC1`, the figure is 25.3%; as for `CCOc1ccc(-n2nnc(C(=O)O)c2-c2ccccn2)cc1`, -31.6%; as for `Cc1ccc(CNCC2Cn3nnc(-c4cccc(F)c4)c3CO2)o1` (centres undefined), 18.2%.
On to `O=C(O)[C@]12CCCN(C3CCOC3)C[C@H]1CN(c1ncccn1)C2` (some centres undefined), for which the INHIBITION is reported as 31.2%.
Turning to `CC(=O)N1CCC(N2CC(Cc3nccc4ccn(C)c34)C2)CC1`, the INHIBITION was 28%.
As to `CNc1ncccc1CN1CCCCC1c1cc(C)n2ccnc2n1` (centres undefined), the INHIBITION is on record as 13%.
As for `O=C([C@H]1CC[C@@H]2[C@@H](CCN2C2CCOCC2)O1)N1CCOCC1`, the INHIBITION is recorded as 25.6%.
The value for `CC(C)Oc1ccc(CNC(=O)CC(F)(F)F)cc1F` was -4.69%; that for `CCc1nc(CN2CCCC(N(C)CCc3cccs3)C2)no1` (centres undefined) was 56.6%.
On to `CC1CN(Cc2cnn(C)c2)CCN1c1ccc2nncn2n1` (centres undefined), for which the INHIBITION stood at 10%.
On to `CCCc1nc(C)c(C(=O)NCCNc2ncccn2)s1`, for which the INHIBITION worked out at 19.6%.
On to `CCc1nc(C2CCCN2Cc2ncc(C)c(OC)c2C)no1` (centres undefined), for which the INHIBITION worked out at 11.4%.
For `COC(=O)CNC(=O)CSCc1nc(O)c2c(C)c(C)sc2n1`, the INHIBITION came out at 22.1%.
As for `O=C(Cn1cnc2cc3c(cc21)OCCCO3)NC1CCCCC1`, the figure is 13.7%; as for `O=C(Nc1ccc2c(c1)OCCO2)N1CCCC1c1ccco1` (centres undefined), -0.87%.
For `CCn1ccnc1C1CCN(Cc2cccc(Cl)c2)CC1`, the INHIBITION was 60.1%.
As to `Cc1nc2cc(-c3nccn3C)nn2c(N2CCCC(CO)C2)c1C` (centres undefined), the INHIBITION was -15.9%.
On to `Cc1cncc(C(=O)N2CCCC(O)(CN(C)C)CC2)c1` (centres undefined), for which the INHIBITION stood at -5.78%.
As for `CCCN1CCC(c2nc3ccc(NCc4ccccc4)cn3n2)CC1`, the figure is 61.1%.
The value for `CN(C)CC1CSCCCN1C(=O)c1ccsc1` (centres undefined) was -26.3%.
As to `O=C(Nc1ccccc1)N1C2CCC(O)(CC2)C1CO` (centres undefined), the INHIBITION is reported as 44.9%.
Take `COCC(=O)N1CCC([C@@H]2C[C@H](C(F)(F)F)n3nc(C)cc3N2)CC1`: the INHIBITION is recorded as -6.92%.
As for `Cc1ccsc1CN(CCN(C)C)C(=O)C1=NNC(=O)CC1`, the figure is 67.2%; as for `CCNC(=O)CN(CC)C(=O)Cc1csc(C(C)C)n1`, 81.6%.
The value for `COc1ccc(NCCC(=O)NCc2cccnc2N(C)C)cc1` was -14.9%; that for `Cc1nc(CCC(N)=O)cc(C2CCCN2S(C)(=O)=O)n1` (centres undefined) was 26.1%.
With `COc1cccc(C(=O)C2CCCN(c3nccc(N)n3)C2)c1` (centres undefined), the INHIBITION was 43%.
In the case of `Cc1cc(=O)n(C)cc1NC(=O)Cc1cc(F)ccc1F`, the INHIBITION came out at 56.5%.
As for `CC(C)c1ccsc1C(=O)N1CCCN(Cc2cscn2)CC1`, the INHIBITION amounted to 2.61%.
As for `O=C(CN(C1=NCCCCC1)c1ccc(Cl)cc1)c1ccccc1`, the figure is 59.8%.
Regarding `CN1CCN(C(CNC(=O)CCn2cccn2)c2cccs2)CC1` (centres undefined), the INHIBITION is 31.2%.
`CCc1nnc(CNC2CCN(c3ncnc4c(C)csc34)CC2)s1`: the INHIBITION is listed as 61.3%.
Turning to `CC(C)n1c2ccccc2c2c1cc(C(=O)N(C)C)n2C`, the INHIBITION was 82%.
Take `CCn1nc(C)cc1C(=O)N1C[C@H]2CCC[C@@]2(COc2ccccn2)C1`: the INHIBITION stood at -36.9%.
The value for `Cc1cnn(CC2CCCCN2C(=O)CC(F)(F)F)c1` (centres undefined) was 9.14%; that for `CCN(CC)C(=O)Nc1cccc(Oc2ccccn2)c1` was 20%; that for `Cc1ccc2oc(C(=O)N3CCCC(n4ccnc4C)C3)cc2n1` (centres undefined) was 20.33%.
As for `Cc1cc(C(=O)N2CCOC(c3nc(C)n[nH]3)C2)[nH]n1` (centres undefined), the figure is 28.5%; as for `CCCc1nc(CNCC2CCCN2c2cccnn2)cs1` (centres undefined), 48.2%; as for `COc1cc(C2CC(=O)Nc3c2c(=O)[nH]n3C2CCCC2)ccc1O` (centres undefined), 27.4%.
For the compound `O=C(c1cc(C2CC2)nc2onc(-c3ccccc3)c12)N1CC(O)C1`, the INHIBITION is given as 44.3%.
The value for `Fc1ccc(CNCCn2cccn2)c(F)c1` was -13.3%; that for `Cc1ccccc1C(=O)N1CCOC(c2ncc(CN(C)C)[nH]2)C1` (centres undefined) was -10.4%; that for `Cc1nn(C)c2nc(N3CCCCC3c3ccc(F)cc3)sc12` (centres undefined) was -11.6%.
With `CN(Cc1ccco1)[C@@H]1CN(C(=O)c2ccnnc2)[C@@H]2CCCO[C@H]12`, the INHIBITION is 41.8%.
The value for `COc1cc(NCc2ncc[nH]2)ccc1Br` was 74.4%.
As for `O=C(c1ccc2c(c1)COC2)N1CCCC(n2cncn2)C1` (centres undefined), the figure is 0.411%.
